Calls of active or inactive are those of the source. The calls were made as follows: active = hit-call score of the fitted dose curve at least 0.9, where 1 is the maximum; inactive = score below 0.9.
experiment: CCTE_Mundy_HCI_Cortical_Synap_Neur_Matur_BPCount: CCTE's Synaptogenesis and Neurite Maturation Assay in rat cortical cells for Branch Point Count, Mundy Lab (AID 2284211)
Summary of the method: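 Rat primary cortical cultures, AraC added DIV 5; chemicals dosed DIV 7 through DIV 12. Fixed cells stained for MAP2, synaptophysin and Hoechst; neurite branch points counted by automated high-content imaging, fitted relative to DMSO.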

Structure (SMILES)	AC50	outcome
C[n+]1ccc(-c2cc[n+](C)cc2)cc1	0.947 µM (active)	
CCOP(=S)(OCC)SCS(=O)C(C)(C)C (stereo unspecified)		inactive
C#CCN(C)[C@H](C)Cc1ccccc1		inactive
Cn1nc(C(F)(F)F)c(CS(=O)(=O)C2=NOC(C)(C)C2)c1OC(F)F	15.1 µM (active)	
CC1(C)C(C=C(Cl)c2ccc(Cl)cc2)C1C(=O)OC(C#N)c1ccc(F)c(Oc2ccccc2)c1 (stereo unspecified)	50 µM (active)	
CCOP(=O)(Oc1cnc(C(C)(C)C)nc1)OC(C)C (stereo unspecified)		inactive
CC1(C)[C@H](C=C(Cl)Cl)[C@H]1C(=O)OCc1c(F)c(F)cc(F)c1F	9.4 µM (active)	
CC1(C)C(C=C(Cl)Cl)C1C(=O)O[C@H](C#N)c1cccc(Oc2ccccc2)c1 (stereo partly specified)	12.8 µM (active)	
CCOP(=O)(OCC)OC(Cl)C(Cl)(Cl)Cl (stereo unspecified)	79.5 µM (active)	
CCOP(=O)(OCC)SCSC(C)(C)C		inactive
CC1(C)[C@@H](C=C(Cl)Cl)[C@@H]1C(=O)O[C@@H](C#N)c1ccc(F)c(Oc2ccccc2)c1		inactive
COP(=O)(OC)SCN1C(=O)c2ccccc2C1=O		inactive
CC(=O)[O-].[Tl+]	9.92 µM (active)	

experiment: CCTE_Mundy_HCI_Cortical_NOG_NeuriteCount: CCTE's Neurite Outgrowth Assay in rat cortical cells for Neurite Count, Mundy Lab (AID 2284212);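 also: cells fixed about two days after chemical exposure began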
Summary of the method: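 Neurite number per cell from high-content imaging of betaIII-tubulin immunostaining, with Hoechst nuclear counterstain.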

Structure (SMILES)	AC50	outcome
C[n+]1ccc(-c2cc[n+](C)cc2)cc1	29.6 µM (active)	
CCOP(=S)(OCC)SCS(=O)C(C)(C)C (stereo unspecified)		inactive
C#CCN(C)[C@H](C)Cc1ccccc1		inactive
Cn1nc(C(F)(F)F)c(CS(=O)(=O)C2=NOC(C)(C)C2)c1OC(F)F	84.9 µM (active)	
CC1(C)C(C=C(Cl)c2ccc(Cl)cc2)C1C(=O)OC(C#N)c1ccc(F)c(Oc2ccccc2)c1 (stereo unspecified)	39.1 µM (active)	
CCOP(=O)(Oc1cnc(C(C)(C)C)nc1)OC(C)C (stereo unspecified)		inactive
CC1(C)[C@H](C=C(Cl)Cl)[C@H]1C(=O)OCc1c(F)c(F)cc(F)c1F	80.1 µM (active)	
CC1(C)C(C=C(Cl)Cl)C1C(=O)O[C@H](C#N)c1cccc(Oc2ccccc2)c1 (stereo partly specified)	80 µM (active)	
CCOP(=O)(OCC)OC(Cl)C(Cl)(Cl)Cl (stereo unspecified)		inactive
CCOP(=O)(OCC)SCSC(C)(C)C	75.4 µM (active)	
CC1(C)[C@@H](C=C(Cl)Cl)[C@@H]1C(=O)O[C@@H](C#N)c1ccc(F)c(Oc2ccccc2)c1		inactive
COP(=O)(OC)SCN1C(=O)c2ccccc2C1=O		inactive
CC(=O)[O-].[Tl+]	59.5 µM (active)	

Source: PubChem BioAssay (EPA / NIEHS)
